Shown are actives, neighbours in structure and some others; about 4.1% of the full set was active somewhere.
BoNT A protease = blocks Botulinum neurotoxin A light chain protease; AID 588499; inhibition, % at 10 µM; hit rate 0.17% among 360,000; multiplex microsphere protease substrate cleavage, flow cytometry; also: plate controls were buffer without enzyme for full effect and enzyme alone for no effect
Bead autofluor = flagged as autofluorescent in microsphere protease counterscreen | fluorescence intensity (test concentration not listed) | hit rate 3.1% among 360,000 | compound autofluorescence counterscreen, microsphere flow cytometry; hits give high values; in the data active = fluorescence intensity above about 16000; inconclusive = no clear call, values can overlap the other calls
Anthrax LF prot = blocks Bacillus anthracis lethal factor protease; multiplex microsphere protease cleavage assay, LF; inhibition, % at 10 µM; hit rate 0.12% among 360,000; AID 588501; also: plate controls were buffer without enzyme for full effect and enzyme alone for no effect
MazEF act = MazEF (E. coli) toxin RNase activation. FAM/BHQ RNA-DNA oligo cleavage fluorescence, 5 h. activation, % at 20 µM. hit rate 0.32% among 350,000. P0AE70; in the data active = activation above about 50%
Target sequence (P0AE70 whole entry, looked up): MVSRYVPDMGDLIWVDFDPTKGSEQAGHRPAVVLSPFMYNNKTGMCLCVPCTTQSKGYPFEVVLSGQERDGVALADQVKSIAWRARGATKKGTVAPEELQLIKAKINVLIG
BoNT F protease = BoNT F light chain protease inhibition; hit rate 0.22% among 360,000; inhibition, % at 10 µM; Multiplex microsphere protease cleavage assay, flow cytometry; in the data active = inhibition above about 35%, passing the limit was not always enough; inconclusive = no clear call, values can overlap the other calls; also: plate controls were buffer without enzyme for full effect and enzyme alone for no effect
VHR inh abs = inhibitors of human VHR1 phosphatase (DUSP3); P51452; recombinant VHR phosphatase, pNPP absorbance; inhibition, % at 13.3 µM; hit rate 0.52% among 290,000; AID 1654; in the data active = inhibition above about 50%
Target sequence (P51452 whole entry, looked up): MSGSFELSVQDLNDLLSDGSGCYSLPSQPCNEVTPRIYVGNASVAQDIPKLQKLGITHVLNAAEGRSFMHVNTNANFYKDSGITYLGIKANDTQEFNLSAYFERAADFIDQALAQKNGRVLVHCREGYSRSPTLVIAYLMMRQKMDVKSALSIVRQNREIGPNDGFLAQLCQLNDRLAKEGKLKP
* marks the source's active call; other numbers are inactive results; ? = inconclusive; nt = not tested or not shown; + = active, no number; ! = a repeat was not active. Rule as the data show it, unless noted: active = inhibition above about 30%; inconclusive = no clear call, values can overlap the other calls; inactive = below that.

SMILES	BoNT A protease	Bead autofluor	Anthrax LF prot	MazEF act	BoNT F protease	VHR inh abs
OC1(c2ccc(F)cc2)CCNC1 (stereo not drawn)	0	23064*	-1	9	-1	17
COc1cc2c(C#N)c(N3CCCC3)nc(N)c2c(N)n1	4	3435	-4	90*!	-17	16
COc1ccc(CN(C(=O)c2snc(C(N)=O)c2N)C(C(=O)NC(C)(C)C)c2ccco2)cc1 (stereo not drawn)	-3	21460*	0	3	-4	50
CN1/C(=C/C(=O)c2ccc(Cl)cc2)Sc2cc3c(cc21)OCO3	3	2510	1	431*	-1	26
O=C(O)c1cccc(-c2csc(C(O)c3ccccc3)n2)c1 (stereo not drawn)	0	2888	-6	nt	-1	nt
COc1ccc(NC(=O)C2CCN(c3cnccn3)CC2)cc1OC	0	3655	-7	1	2	-16
Cc1c(C(=O)Nc2nnc(C(F)(F)F)s2)oc2ccccc12	-4	23455*	1	-9	-2	-14
CC1(C)CC(=O)c2sc(NS(=O)(=O)Cc3ccccc3)nc2C1	?	22981*	2	8	2	-3
COc1ccc(N(C)S(=O)(=O)c2ccc3c(c2)CCC(=O)N3)cc1	0	20669*	-3	-8	-2	21
CCOc1ccc(C(C)=O)cc1COC(=O)CNC(=O)C12CC3CC(CC(C3)C1)C2	0	3866	5	-6	-4	nt
COCCNC(=O)C(c1ccco1)N(Cc1ccc(OC)cc1)C(=O)Cn1nnc2ccccc21 (stereo not drawn)	1	3406	3	-8	39*	12
CCOC(=O)[C@]12CCCC=C1N(Cc1ccc3c(c1)OCO3)C(=O)[C@H](CC(=O)NCC1CCCCC1)C2	0	5221	-4	nt	1	nt
CN1CCN(CCCNC(=O)c2ccc3c(Cl)c4c(nc3c2)CCCC4)CC1	1	4286	0	25	4	47
CCOc1ccc(N=Cc2c(O)n(-c3cc(C)cc(C)c3)c(=O)[nH]c2=O)cc1	?	4627	-10	5	?	13
Cc1cccc(NC(=O)c2cnc3n(c2=O)CCS3)c1	?	20823*	-4	1	-2	14
COc1cc(N)c(Cl)cc1C(=O)NC1CCN(Cc2ccccc2)CC1	1	5903	1	4	-4	nt
Clc1ccc(-c2nnc3sc(-c4ccco4)nn23)c(Cl)c1	nt	nt	nt	nt	nt	-1
Cc1csc2ncc(C(=O)N3CCCc4ccccc43)c(=O)n12	0	5816	-6	9	0	15
COc1cc(OC)c(NC(=S)Nc2cc(Cl)cc(Cl)c2)cc1Cl	-1	2685	-2	60*	0	-11
CCCN(CCC)C(=O)c1ccc2c(c1)OCO2	0	9695	2	-3	2	13
Cc1ccccc1OCCOCCN1CCCCCC1	1	2981	-2	-1	-1	16
O=C1NC2(CCCCCC2)C(=O)N1Cc1ccccc1F	3	3754	5	10	5	4
O=C1C2(CCC13COC(c1ccc(O)cc1)OC3)COC(c1ccc(O)cc1)OC2 (stereo not drawn)	1	22568*	-5	2	-1	0
Cc1ccccc1-n1c(O)c(C=Nc2ccc3c(c2)OCO3)c(=O)[nH]c1=O	?	22656*	-2	2	1	11
Cn1c(Cc2ccccc2)nnc1SCC(=O)c1ccc(Br)s1	-2	23767*	-3	1	-4	-16
SMILES	BoNT A protease	Bead autofluor	Anthrax LF prot	MazEF act	BoNT F protease	VHR inh abs
CCN(CC)S(=O)(=O)c1cccc(C(=O)NC(C)C(c2cccs2)N2CCCC2)c1 (stereo not drawn)	1	17341*	4	3	4	-2
O=C(NCCCN1CCOCC1)c1cc(Cl)ccc1OCc1ccccc1	2	5733	4	2	13	18
N#Cc1c(=O)c2nc(NCc3ccccc3)ncc2n2ccccc12	0	23674*	3	-4	0	6
CCCCC1(CC)C(=O)NC(=O)NC1=Nc1ccc(OC)cc1 (stereo not drawn)	3	21503*	-1	5	5	13
O=C(O)c1cccc(CSc2nnc(Cc3ccccc3)o2)c1	?	22785*	1	-7	-2	8
O=C(CN1CCN(CCN2C(=O)c3cccc4cccc(c34)C2=O)CC1)c1ccc(F)cc1	5	22837*	6	13	1	13
COc1ccc(N(CC(=O)NC2CCCCC2)C(=O)CCCC(=O)Nc2ccccn2)cc1	-1	4001	0	2	4	2
COc1ccccc1NC(=O)Cn1nnc(C(=O)Nc2ccccc2)c1N	0	3147	0	4	11	10
c1ccc(C(c2ccccc2)N2CCN(Cc3nnnn3C3CCCC3)CC2)cc1	0	2789	0	8	-11	39
Cc1ccccc1NC(=O)OCc1cn(-c2ccc(Cl)cc2)nn1	0	22413*	-4	4	1	-7
CCN(CC)c1ccc(C=NCCNS(=O)(=O)c2ccc(C)cc2)cc1	-4	4708	-6	-20	9	57*
COc1ccc(/C=N/NC(=O)CSCC(=O)Nc2ccccc2)cc1OC	?	19130*	-14	0	12	-1
O=C(CC1C(=O)NCCN1C(=S)Nc1ccccc1)Nc1ccc2c(c1)OCCO2 (stereo not drawn)	-3	24623*	-2	5	-5	37
Cc1nc2ccccc2nc1N1CCC(C)CC1	2	4301	0	5	7	-10
CN(Cc1cccc(C(F)(F)F)c1)C(=O)[C@H]1O[C@@H](n2ccc(N)nc2=O)[C@H](O)[C@@H]1O	0	5880	1	nt	0	nt
CCC(=O)c1ccc(OCC(O)CN2CCN(c3ccc(F)cc3)CC2)cc1 (stereo not drawn)	3	19445*	-2	1	5	38
CC(=O)c1c(C)[nH]c(C(=O)CN2CCN(S(=O)(=O)c3ccccc3)CC2)c1C	5	7951	-3	7	6	nt
O=C(NCC1CCCO1)c1ccc(CS(=O)(=O)c2ccc(Br)cc2)o1 (stereo not drawn)	0	6069	-3	-18	3	6
CCCCOc1ccc(-c2ncc(N)cn2)cc1	-1	3821	12	-2	5	18
Cc1cccc(Cc2c(C)nc3c(C(=O)NCc4ccco4)cnn3c2C)c1	1	23199*	-5	-3	-1	7
CCC(C)COC(=O)C(C#N)c1nc2ccccc2nc1N1CCCCC1 (stereo not drawn)	?	21493*	15	-31	6	8
O=C1c2ccccc2S(=O)(=O)N1CC(O)COc1ccc(Br)cc1 (stereo not drawn)	2	16210*	-1	-3	5	6
Cc1ccn(CCSCC(=O)O)n1	?	22249*	-3	-7	2	8
O=c1c(=O)n(CCO)n(CCO)c(=O)n1CCO	0	2902	-4	6	-1	nt
